Sfp inh: inhibitors of Bacillus subtilis Sfp phosphopantetheinyl transferase | Q9F4F7 | Biochemical Sfp PPTase activity, qHTS | Potency, µM, without a hit: largest response in the series, negative = inhibition, usual class: inhibitors | 3.5% of 310,000 active | AID 1490;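 further: the enzyme is Sfp with the accession as filed and its product quenches rhodamine fluorescence; potency means the concentration at half of the fitted maximal effect; 0% = enzyme reaction without inhibitor and -100% = no enzyme wells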
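Fluorescence-quenching assay with 15 nM Sfp, 5 uM rhodamine-CoA and 12.5 uM BHQ-2-labelled ybbR peptide in pH 7.6 Hepes/MgCl2 buffer. Enzyme was pre-incubated with compound for 15 min at room temperature. Rate was taken from the 30-min fluorescence change (525/598 nm).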
CCT chaperon mod: modulators of cytosolic chaperonin (CCT/TRiC) activity; activity change, % (test concentration not listed), hits read low; purified chaperonin ATPase assay, HTRF ADP detection, 30 min; AID 651819; 0.3% of 360,000 active; in the data active means activity change below about -30%
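TRiC at 40 or 20 nM final (batch-dependent) in 30 mM Tris pH 7.4, 100 mM KCl, 5 mM MgCl2, 1 mM DTT, with compound at single 76 uM and 10 uM ATP, 30 min at 37 deg C. ADP detected by HTRF Transcreener, 665/615 ratio.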
Mm-Cpn inhibitor: blocks the Methanococcus maripaludis chaperonin Mm-Cpn; AID 504842; purified Mm-Cpn ATPase, ADP Transcreener TR-FRET; Potency, µM (top dose mostly 76.9 µM), without a hit: at the top dose activity, negative = inhibition, actives largely listed as inhibitors; 0.031% of 330,000 active; further: potency means the concentration at half of the fitted maximal effect; nearly all actives have a fitted effect of over 80% in size
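ATPase turnover read by TR-FRET ADP competition (Eu cryptate antibody/ADP-d2, 665/590 nm): 10uM ATP final, 25nM Mm-CPN final, 30 min 37degC after 10-min compound preincubation, pH 7.4 Tris/KCl/MgCl2/DTT buffer.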
G9a inh: inhibitors of human histone lysine methyltransferase G9a. G9a H3K9 monomethylation, AlphaScreen, 2 h. Potency, µM (doses to about 102 µM), inactives show at the top dose activity, negative = inhibition, hits mostly inhibitors. 8.8% of 350,000 active. AID 504332; further: potency means the concentration at half of the fitted maximal effect; nearly all actives have a fitted effect of over 75% in size
Target sequence (Q96KQ7 913-1193 limits assumed): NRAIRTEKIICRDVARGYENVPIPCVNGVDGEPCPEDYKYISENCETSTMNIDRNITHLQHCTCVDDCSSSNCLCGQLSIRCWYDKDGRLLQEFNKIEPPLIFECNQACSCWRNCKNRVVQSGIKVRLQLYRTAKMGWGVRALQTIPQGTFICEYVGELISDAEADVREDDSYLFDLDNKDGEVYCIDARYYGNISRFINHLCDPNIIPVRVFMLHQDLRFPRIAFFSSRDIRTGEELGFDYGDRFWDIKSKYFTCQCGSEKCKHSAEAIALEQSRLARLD
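Signal arises when biotinylated H3K9 peptide, once monomethylated, bridges streptavidin donor and antibody-captured acceptor beads. Enzyme at 20 nM was preincubated 15 min with test compounds; peptide 500 nM and SAM 20 uM then reacted for 2 h.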
VDR inh: inhibitors of human vitamin D receptor | P11473 | VDR-SRC2-3 peptide fluorescence polarization, 2 h | Potency, µM, inactives show max response, negative = inhibition, most hits filed as inhibitors | 0.93% of 400,000 active | AID 504847; further: potency means the concentration at half of the fitted maximal effect
Target sequence (P11473 whole entry, looked up): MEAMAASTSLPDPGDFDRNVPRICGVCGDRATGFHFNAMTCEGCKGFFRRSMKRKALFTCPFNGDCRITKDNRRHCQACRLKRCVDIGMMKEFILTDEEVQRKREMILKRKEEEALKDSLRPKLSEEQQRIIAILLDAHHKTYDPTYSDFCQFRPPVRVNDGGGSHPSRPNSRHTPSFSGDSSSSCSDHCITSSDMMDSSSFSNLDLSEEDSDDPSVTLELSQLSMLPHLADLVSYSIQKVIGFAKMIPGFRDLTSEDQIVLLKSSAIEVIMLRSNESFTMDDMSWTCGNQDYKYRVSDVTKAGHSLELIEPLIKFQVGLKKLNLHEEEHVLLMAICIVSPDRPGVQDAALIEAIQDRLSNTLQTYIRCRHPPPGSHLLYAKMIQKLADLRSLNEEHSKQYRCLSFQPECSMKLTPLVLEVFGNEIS
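Measured by FP: displacement of SRC2-3 coactivator peptide from VDR by library compounds, following a two-hour ambient incubation.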
PLK1 PBD block: inhibitors of human PLK1 polo-box domain binding | 2.8% of 360,000 active | Potency, µM, for the others: max response, negative = inhibition, usual class: inhibitors | P53350 | AID 720504 | Plk1 PBD binding of FITC phosphopeptide, fluorescence polarization; further: potency means the concentration at half of the fitted maximal effect; series mostly up to about 57 µM; nearly all actives have a fitted effect of over 65% in size
* marks the source's active call; other numbers are inactive results; [ ] = another dose, or the depositor's remark. Hits are enriched below; roughly 10% of the tested compounds scored in any of these assays. Unless noted, the call rests on the fitted dose curve; in most records, active means well fitted curve in the direction sought with a large enough effect; inconclusive means small, poorly fitted or top-dose-only effect, or another doubt; inactive means no such curve, though single readings can be large; an effect the other way counts as inactive or inconclusive. Unless noted, on the % scale 0 is the no-effect control and ±100 the full control effect.

For CCOc1ccc(N(CC(=O)Nc2ccc3c(c2)OCO3)S(=O)(=O)c2ccccc2)cc1 the results were G9a inh -9%[59 µM] and VDR inh 7%.
`C(=N/Nc1nccs1)/c1cccnc1` gave Sfp inh 50µM*, CCT chaperon mod -1, Mm-Cpn inhibitor -3%, G9a inh -37%, VDR inh 15% and PLK1 PBD block -6%.
For COc1ccccc1NC(=O)C1=C(C)Nc2nc(-c3ccco3)nn2C1c1ccccc1F (configuration not stated) the results were G9a inh 6%[59 µM] and VDR inh -17%.
For Cc1ccc2oc(=O)cc(CN3CCN(Cc4ccccc4)CC3)c2c1 the results were Sfp inh 2%, CCT chaperon mod -12, Mm-Cpn inhibitor 3%, G9a inh 50µM*, VDR inh 14% and PLK1 PBD block 1%.
For CCOc1cc(/C=C2/SC(=S)N(CC3CCCO3)C2=O)ccc1O (configuration not stated) the results were Sfp inh 48%, CCT chaperon mod 0, Mm-Cpn inhibitor 0%, G9a inh -2%, VDR inh -10% and PLK1 PBD block 9%.
For O=C(O)c1ccccc1C(=O)Nc1ccc(-n2nc(C(F)(F)F)cc2C(F)(F)F)cc1 the results were Sfp inh 10%, CCT chaperon mod 0, Mm-Cpn inhibitor -3%, G9a inh 3%, VDR inh -2% and PLK1 PBD block 4%.
`COc1ccc(-c2noc(-c3ccc(Br)o3)n2)cc1OC` gave Sfp inh 12%, CCT chaperon mod 0, Mm-Cpn inhibitor -3%, G9a inh 11%[12.7 µM], VDR inh -9% and PLK1 PBD block 2%.
Screening COc1cc(C(=O)O)ccc1OCc1ccncc1 returned Sfp inh 4%, CCT chaperon mod 0, Mm-Cpn inhibitor 2%, G9a inh 45µM*, VDR inh -22% and PLK1 PBD block -3%.
`COc1cccc(CNCCSc2nnnn2C)c1OCc1ccccc1F` gave G9a inh -11%[59 µM] and VDR inh 0%.
Cc1c(CNCCCc2ccccc2)c(C(=O)O)c(C)n1Cc1ccc(Cl)cc1 was read as G9a inh -2%[59 µM] and VDR inh 13%.
Screening Cc1ccc(-c2ccc(/C=N/c3ncn[nH]3)o2)cc1Cl returned Sfp inh 56µM*, CCT chaperon mod -1, Mm-Cpn inhibitor 1%, G9a inh -27%[12.7 µM], VDR inh -5% and PLK1 PBD block -6%.
Screening O=c1[nH]c2cc3c(cc2cc1CN(CCc1ccccc1)Cc1nnnn1C1CCCC1)OCCO3 returned Sfp inh inconclusive, Mm-Cpn inhibitor -4% and G9a inh 16µM*.
For CC(=O)Oc1c(Br)cc(N(C(C)=O)S(=O)(=O)c2ccccc2)c2ccccc12 the results were Sfp inh 35µM*, CCT chaperon mod 2, Mm-Cpn inhibitor -1%, G9a inh 6.3µM*, VDR inh -6% and PLK1 PBD block 27µM*.
Screening CCOC(=O)c1c(NC(=O)CCCOc2ccc(C(C)(C)C)cc2)sc2c1CCC2 returned G9a inh 7%[59 µM] and VDR inh -8%.
`Cc1ccc(/C=N/Nc2cccc(C(=O)O)c2)s1` gave Sfp inh -8%, CCT chaperon mod 2, Mm-Cpn inhibitor -3%, G9a inh inconclusive, VDR inh -14% and PLK1 PBD block -13%.
`CCc1cc2c3c(c1)C(C)CC(C)(C)N3C(=O)/C2=C1\SC(=O)NC1=O` (configuration not stated) gave Sfp inh 6%, CCT chaperon mod -1, Mm-Cpn inhibitor 0%, G9a inh 25µM*, VDR inh 0% and PLK1 PBD block 30µM*.
For CCC(=O)NCC(=O)OCC(=O)c1ccccc1 the results were Sfp inh 0%, CCT chaperon mod -2, Mm-Cpn inhibitor 1%, G9a inh -15%[59 µM], VDR inh -26% and PLK1 PBD block 3µM*.
For COc1ccc(Nc2nnc(SCC(=O)NC3CCS(=O)(=O)C3)s2)cc1 (configuration not stated) the results were CCT chaperon mod 0, Mm-Cpn inhibitor 0%, G9a inh 14µM*, VDR inh -3% and PLK1 PBD block -7%.
For CC(=O)Nc1ccc(S(=O)(=O)NNC(=O)COc2ccc(C)cc2)cc1 the results were Sfp inh 1%, CCT chaperon mod -1, Mm-Cpn inhibitor 0%, G9a inh -4%[59 µM], VDR inh -8% and PLK1 PBD block -6%.
Screening COc1ccc(C2=C(C#N)C(=O)OC2)cc1 returned Sfp inh 1%, CCT chaperon mod 1, Mm-Cpn inhibitor 0%, G9a inh 32µM*, VDR inh -2% and PLK1 PBD block inconclusive.
CC(C)c1ccc(/C=N/Nc2ccc(C(=O)O)cc2)cc1 was read as Sfp inh 1%, CCT chaperon mod 1, Mm-Cpn inhibitor 1%, G9a inh 10µM*, VDR inh -1% and PLK1 PBD block inconclusive.
Screening CCOC(=O)c1ccc(NC2=CC(c3ccc(Br)cc3)N(c3ccc(C(=O)OCC)cc3)C2=O)cc1 (configuration not stated) returned G9a inh -33%[59 µM] and VDR inh -6%.
`CC(=O)c1ccc(NC(=O)CSc2nccn2C2CCCC2)cc1` gave G9a inh -4%[59 µM] and VDR inh 5%.
CC1(C)CC(NC(=S)NCc2ccc3c(c2)OCO3)CC(C)(C)N1 was read as Sfp inh -10%, Mm-Cpn inhibitor -1% and G9a inh 40µM*.
COc1cc2ccccc2cc1C(=O)Nc1cccc(-c2nc3cc(C)c(C)cc3o2)c1C was read as G9a inh 3.2µM* and VDR inh -2%.
`C#CCOCCOCCOCCNc1nc(N2CCN(C(=O)Cn3cc(CCCN=C(N)N)nn3)CC2)nc(N2CCN(C(=O)[C@H]([C@@H](C)O)n3cc(CCCCN)nn3)CC2)n1` gave CCT chaperon mod 0, Mm-Cpn inhibitor 1%, G9a inh 7%[2.33 µM], VDR inh -1% and PLK1 PBD block 1%.
For CCNc1ncc2nc(C)c(=O)n(Cc3cccc(OC)c3)c2n1 the results were Sfp inh 10%, G9a inh 2%[12.7 µM] and VDR inh -24%.
For CCN(CC)c1ccc(/C=C(\C#N)C(=O)c2ccc(Br)cc2)cc1 the results were Sfp inh -10%, CCT chaperon mod 0, Mm-Cpn inhibitor -6%, G9a inh 16%[59 µM], VDR inh -19% and PLK1 PBD block -67%.
